Compound activity deposited in PubChem by National Center for Advancing Translational Sciences (NCATS).
Rows were chosen to be rich in hits. Some 6.9% of all compounds tested hit in one or more screens of this group.
BAZ2B inh: inhibitors of human BAZ2B bromodomain; AID 504333; Q9UIF8; 360,000 tested, 4.4% active; Potency, µM (doses to about 114 µM), without a hit: at the top dose activity change, negative = inhibition, actives largely listed as inhibitors; AlphaScreen BAZ2B-H3K14Ac peptide displacement; note: % is set by controls: 0 for no effect and ±100 for the full control effect; nearly all actives have a fitted effect of over 60% in size
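In this displacement format the biotinylated H3(5-23) peptide acetylated at Lys14 serves as ligand at 50 nM, with BAZ2B at 50 nM in PBS pH 7.4 containing 0.01% Tween-20. Donor and acceptor beads are 10 ug/mL final.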
JMJD2A Tudor: blocks the human JMJD2A Tudor domain | Potency, µM (highest dose often 114 µM), inactives show at the highest dose activity change, negative = inhibition, hits mostly inhibitors | O75164 | AlphaScreen JMJD2A-Tudor / H3K4me3 peptide binding | 390,000 tested, 4.4% active; note: % is set by controls: 0 for no effect and ±100 for the full control effect; nearly all actives have a fitted effect of over 50% in size
Target sequence (O75164 whole entry, looked up, the tested form may be a part): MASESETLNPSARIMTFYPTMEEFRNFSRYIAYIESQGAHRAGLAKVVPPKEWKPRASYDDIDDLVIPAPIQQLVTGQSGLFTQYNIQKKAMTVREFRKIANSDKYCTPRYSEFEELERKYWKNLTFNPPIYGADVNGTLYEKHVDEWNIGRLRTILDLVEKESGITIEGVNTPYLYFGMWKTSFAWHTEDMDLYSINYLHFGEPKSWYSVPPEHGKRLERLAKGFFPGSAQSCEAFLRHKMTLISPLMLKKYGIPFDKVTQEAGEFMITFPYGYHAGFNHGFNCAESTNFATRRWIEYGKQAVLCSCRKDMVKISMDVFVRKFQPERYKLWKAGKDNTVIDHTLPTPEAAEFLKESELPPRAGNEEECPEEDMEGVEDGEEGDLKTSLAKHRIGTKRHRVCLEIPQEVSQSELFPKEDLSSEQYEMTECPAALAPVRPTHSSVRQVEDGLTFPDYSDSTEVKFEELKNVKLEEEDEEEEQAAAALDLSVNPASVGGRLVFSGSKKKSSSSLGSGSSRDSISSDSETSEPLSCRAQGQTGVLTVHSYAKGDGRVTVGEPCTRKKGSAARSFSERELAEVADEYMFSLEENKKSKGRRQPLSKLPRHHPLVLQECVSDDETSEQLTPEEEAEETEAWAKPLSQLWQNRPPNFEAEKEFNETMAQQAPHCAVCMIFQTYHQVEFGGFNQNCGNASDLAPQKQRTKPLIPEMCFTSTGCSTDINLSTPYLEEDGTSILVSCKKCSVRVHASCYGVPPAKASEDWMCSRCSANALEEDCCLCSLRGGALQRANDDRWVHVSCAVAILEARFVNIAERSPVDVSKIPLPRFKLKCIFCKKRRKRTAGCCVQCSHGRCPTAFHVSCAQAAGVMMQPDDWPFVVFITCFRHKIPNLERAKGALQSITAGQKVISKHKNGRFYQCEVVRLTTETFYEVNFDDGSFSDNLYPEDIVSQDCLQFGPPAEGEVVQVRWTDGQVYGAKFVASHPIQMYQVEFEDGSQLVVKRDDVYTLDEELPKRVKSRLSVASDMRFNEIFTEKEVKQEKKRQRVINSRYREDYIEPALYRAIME
VDR inh: inhibitors of human vitamin D receptor | VDR-SRC2-3 peptide fluorescence polarization, 2 h | Potency, µM, for the others: max response, negative = inhibition, actives largely listed as inhibitors | 400,000 tested, 0.93% active | AID 504847; note: % is set by controls: 0 for no effect and ±100 for the full control effect
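Inhibition of the VDR/SRC2-3 peptide interaction is quantified by fluorescence polarization. Compounds (23 nl, pintool) incubate with the reagents for 2 hours at ambient room temperature.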
PLK1 PBD block: blocks phosphopeptide binding to human PLK1 polo-box domain. Plk1 PBD binding of FITC phosphopeptide, fluorescence polarization. 360,000 tested, 2.8% active. Potency, µM, without a hit: max response, negative = inhibition, usual class: inhibitors. P53350; note: series mostly up to about 57 µM; % is set by controls: 0 for no effect and ±100 for the full control effect; nearly all actives have a fitted effect of over 65% in size
HP1b chromo inh: HP1-beta chromodomain-methylated histone interaction inhibition. Potency, µM (titrated, usually from 114 µM), for inactives: at the highest dose activity change, negative = inhibition, usual class: inhibitors. 390,000 tested, 0.56% active. AlphaScreen HP1-beta / biotin-H3K9me3 peptide binding; note: nearly all actives have a fitted effect of over 70% in size
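AlphaScreen: HP1-beta (50 nM) preformed 30 min with biotin-H3(1-18)K9me3 peptide (50 nM) in PBS pH 7.4, 0.01% Tween-20. Compound added for 30 min at RT, then streptavidin donor/nickel chelate acceptor beads (10 ug/mL) for 30 min.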
L3MBTL1 inh: blocks human L3MBTL1; Q9Y468; Potency, µM (top dose mostly 57.1 µM), for the others: top-dose activity, negative = inhibition, usual class: inhibitors; AlphaScreen L3MBTL1–H3K9me1 peptide binding; 230,000 tested, 0.66% active; AID 485360; note: % is set by controls: 0 for no effect and ±100 for the full control effect; nearly all actives have a fitted effect of over 60% in size
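AlphaScreen assay: L3MBTL1 (50 nM final) was preincubated 30 min at room temperature with biotinylated H3(1-15)K9me1 peptide (75 nM final), then 30 min with library compounds; streptavidin donor and nickel chelate acceptor beads (10 ug/mL final) added, 30 min dark.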
The depositor's hits bear a star; [ ] = dose if it differs, or a comment. Calls come from the whole dose curve; as a rule, active = well fitted curve in the direction sought with a large enough effect; inconclusive = small, poorly fitted or top-dose-only effect, or another doubt; inactive = no such curve, though single readings can be large; an effect the other way counts as inactive or inconclusive. Potency is the fitted concentration of half-maximal effect.

What do the screens show for `Cc1nc(-c2ccc(S(=O)(=O)NCc3ccc(OC(C)C)cc3)cc2)co1`?
BAZ2B inh: 1%; JMJD2A Tudor: -13%; VDR inh: 7%; HP1b chromo inh: 19%[57 µM]

Results for CCn1c(SCc2ccccc2)nnc1-c1nonc1NC(C)=O ?
BAZ2B inh: 1%; JMJD2A Tudor: -18%; VDR inh: 1%; HP1b chromo inh: 36%

Results for COC(=O)CCc1c(C)[nH]c(C(=O)OCc2ccccc2)c1C ?
BAZ2B inh: 50µM*; JMJD2A Tudor: inconclusive; VDR inh: 10%; PLK1 PBD block: -9%; HP1b chromo inh: -38%; L3MBTL1 inh: -11%

What do the screens show for `COc1ccc2nc(NC(=O)c3nc(S(=O)(=O)Cc4ccccc4F)ncc3Cl)sc2c1`?
BAZ2B inh: inconclusive; JMJD2A Tudor: inconclusive; VDR inh: -5%; HP1b chromo inh: 29%

How did Nc1ccc(C(=O)Nc2ccc3c(O)cc(S(=O)(=O)O)cc3c2)cc1 do in these assays?
JMJD2A Tudor: 56µM*; VDR inh: -7%; PLK1 PBD block: -11%; HP1b chromo inh: -7%[57 µM]

What do the screens show for `O=c1c2c(-c3ccco3)csc2nc(SCc2cn3cccnc3n2)n1-c1ccccc1`?
BAZ2B inh: 0%; JMJD2A Tudor: -22%[11.4 µM]; VDR inh: -12%; PLK1 PBD block: 24µM*; HP1b chromo inh: -35%; L3MBTL1 inh: -17%

Results for N#Cc1c(Cl)nsc1NN ?
BAZ2B inh: 14µM*; JMJD2A Tudor: 50µM*; VDR inh: -4%; PLK1 PBD block: 30µM*; HP1b chromo inh: 45µM*; L3MBTL1 inh: inconclusive

What do the screens show for `Cn1c(=O)n(C)c2cc(NC(=O)COc3ccc(Cl)cc3)ccc21`?
BAZ2B inh: inconclusive; JMJD2A Tudor: -14%; VDR inh: -10%; PLK1 PBD block: 7%; HP1b chromo inh: 32%

Results for Clc1cccc(-n2ncc3c(NCCCn4ccnc4)ncnc32)c1 ?
BAZ2B inh: 28µM*; JMJD2A Tudor: inconclusive; VDR inh: 4%; HP1b chromo inh: 27%

How did COc1ccc(/C=C/C(=O)NCc2ccccn2)cc1 do in these assays?
BAZ2B inh: 5%; JMJD2A Tudor: 11%; VDR inh: -10%; PLK1 PBD block: 7%; HP1b chromo inh: 41%; L3MBTL1 inh: -5%

How did CCc1nc2c(OCc3ccccc3C)cccn2c1N(C)C(=O)C1CC1 do in these assays?
PLK1 PBD block: 4%

Results for Cc1ccccc1Nc1c(-c2ccc(Cl)cc2)nc2c(C)cccn12 ?
BAZ2B inh: -4%; JMJD2A Tudor: -11%; VDR inh: -6%; HP1b chromo inh: 5%

Results for O=C(Nc1c2c(nn1-c1cccc(Cl)c1)CS(=O)C2)c1ccc2c(c1)OCO2 (centres undefined) ?
BAZ2B inh: -1%; JMJD2A Tudor: 1%; VDR inh: 1%; PLK1 PBD block: -1%; HP1b chromo inh: 40%

What do the screens show for `O=c1cc(CCl)nc2sc3ccccc3n12`?
BAZ2B inh: 50µM*; JMJD2A Tudor: 50µM*; VDR inh: 16%; PLK1 PBD block: inconclusive; HP1b chromo inh: -14%; L3MBTL1 inh: inconclusive

What do the screens show for `S=c1[nH]nc(-c2ccncc2)n1/N=C/C=C/c1ccco1`?
BAZ2B inh: 50µM*; JMJD2A Tudor: 8.9µM*; VDR inh: 10%; PLK1 PBD block: inconclusive; HP1b chromo inh: -15%; L3MBTL1 inh: 18µM*

Results for COC(=O)C(C(C)=O)C1=C/C(=N\S(=O)(=O)c2ccc(C)cc2)c2ccccc2C1=O (centres undefined) ?
BAZ2B inh: -10%; JMJD2A Tudor: -23%; VDR inh: 4%; PLK1 PBD block: 28µM*; HP1b chromo inh: -20%

What do the screens show for `O=C(CSc1nc(-c2ccc(F)cc2)cs1)NC(=O)NCc1ccco1`?
BAZ2B inh: 50µM*; JMJD2A Tudor: inconclusive; VDR inh: 2%; PLK1 PBD block: -16%; HP1b chromo inh: 4%; L3MBTL1 inh: -25%

Results for Cn1c(=O)c2sccc2n2c(CCC(=O)NCc3ccc(F)cc3)nnc12 ?
BAZ2B inh: 2%; JMJD2A Tudor: -12%; VDR inh: inconclusive; HP1b chromo inh: 33%

How did CCOc1ccc(C2=NC(c3ccc(OC)cc3)=Nc3ccc(Cl)cc3N2)cc1 do in these assays?
BAZ2B inh: -12%; JMJD2A Tudor: -31%; VDR inh: 2%; HP1b chromo inh: 5%

What do the screens show for `COc1cc(OC)c2ccc(=O)oc2c1C(CC(=O)N1CCCCC1)c1ccc2c(c1)OCO2` (centres undefined)?
JMJD2A Tudor: inconclusive; VDR inh: -5%; HP1b chromo inh: 7%

How did COCCNc1nc(-c2ccc(N(C)C)cc2)nc2ccccc12 do in these assays?
VDR inh: 79µM*

Results for O=[S+]([O-])(c1cc2ccccc2o1)N1CCN([S+](=O)([O-])c2c(F)cccc2F)CC1 ?
JMJD2A Tudor: -10%

How did OC(CNC1CCCc2ccccc21)COc1c(Cl)cccc1Cl (centres undefined) do in these assays?
BAZ2B inh: 40µM*; JMJD2A Tudor: 5.6µM*; VDR inh: -9%; PLK1 PBD block: 0%; HP1b chromo inh: 7%; L3MBTL1 inh: 3%

What do the screens show for `Clc1ccc(-c2cc3ccccc3nc2N2CCOCC2)cc1`?
BAZ2B inh: 123%; JMJD2A Tudor: -16%[11.4 µM]; VDR inh: inconclusive; PLK1 PBD block: 15µM*; HP1b chromo inh: 112%; L3MBTL1 inh: 118%

Results for C#CCN(Cc1ccco1)C(=O)c1cc(COc2ccc(F)cc2Cl)on1 ?
BAZ2B inh: 71µM*; JMJD2A Tudor: -13%[11.4 µM]; VDR inh: -1%; PLK1 PBD block: -3%; HP1b chromo inh: 63%; L3MBTL1 inh: -22%

How did Cc1ccc(S(=O)(=O)N(C)c2ccccc2C(=O)N2CCCC2)cc1 do in these assays?
BAZ2B inh: 7%; JMJD2A Tudor: -9%; VDR inh: -9%; PLK1 PBD block: -7%; HP1b chromo inh: 11%

How did CCCCc1ccc(NC(=S)NCc2ccccc2OC)cc1 do in these assays?
BAZ2B inh: -24%; JMJD2A Tudor: -10%; VDR inh: 19%; PLK1 PBD block: -1%; HP1b chromo inh: 0%; L3MBTL1 inh: -10%

How did Cc1ccc(C)n1-c1sc2c(c1C(=O)O)CCCC2 do in these assays?
BAZ2B inh: inconclusive; JMJD2A Tudor: 22µM*; VDR inh: -14%; PLK1 PBD block: 17µM*; HP1b chromo inh: inconclusive; L3MBTL1 inh: inconclusive

What do the screens show for `COc1ccc(NC(=O)CCc2c(C)nn(-c3ccc(N4CCCC4)nn3)c2C)cc1Cl`?
BAZ2B inh: -30%; JMJD2A Tudor: inconclusive; VDR inh: 7%; HP1b chromo inh: 37%
